HDAC3 inhib: blocks human histone deacetylase 3; O15379; recombinant HDAC3, fluorogenic peptide/trypsin coupled, fluorescence; inhibition, % at 8.3 µM; actives 0.15% (n = 320,000); in the data active = inhibition above about 26%, passing the limit was not always enough; inconclusive = no clear call, values can overlap the other calls
Target sequence (O15379 whole entry, looked up): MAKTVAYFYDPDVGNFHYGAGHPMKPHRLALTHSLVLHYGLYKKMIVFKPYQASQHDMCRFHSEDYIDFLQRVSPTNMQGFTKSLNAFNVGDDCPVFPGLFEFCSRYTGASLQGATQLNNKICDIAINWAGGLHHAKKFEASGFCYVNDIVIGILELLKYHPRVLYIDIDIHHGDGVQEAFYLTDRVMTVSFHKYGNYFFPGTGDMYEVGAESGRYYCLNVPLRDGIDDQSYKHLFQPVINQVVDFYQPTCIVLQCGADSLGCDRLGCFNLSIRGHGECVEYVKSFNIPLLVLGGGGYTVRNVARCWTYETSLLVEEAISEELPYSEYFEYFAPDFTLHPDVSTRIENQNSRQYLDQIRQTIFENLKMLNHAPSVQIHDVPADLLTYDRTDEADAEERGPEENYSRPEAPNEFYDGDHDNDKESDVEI
PHOSPHO1 block: PHOSPHO1 (human) inhibition. Q8TCT1. recombinant PHOSPHO1, absorbance phosphatase assay. inhibition, % at 13.3 µM. actives 1.1% (n = 290,000). AID 1565; in the data active = inhibition above about 60%
p97 inhibitor: human p97 ATPase inhibition. actives 0.42% (n = 220,000). P55072. recombinant p97 ATPase, Kinase-Glo ATP luminescence, 3 h. inhibition, % at 8 µM; in the data active = inhibition above about 15%;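 note: 0% = DMSO vehicle and 100% = wells lacking enzyme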
G6PDH counter: L. mesenteroides G6PDH inhibition counter-screen; Purified L. mesenteroides G6PDH, diaphorase/resazurin coupled fluorescence, 45 min; inhibition, % at 5 µM; actives 0.12% (n = 200,000); in the data active = inhibition above about 50%
PfM18AAP inh: PfM18AAP enzyme inhibition | AID 1822 | inhibition, % at 7.35 µM | actives 1.2% (n = 290,000) | recombinant PfM18AAP, H-Glu-NHMec fluorogenic cleavage;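 active = inhibition above the campaign mean inhibition over all tested compounds plus 3 SD, cut at about 28% in these data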;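 note: 0% = plate median of test compound wells and 100% = 2 mM ZnCl2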
UBC9 SUMO inh: blocks human SUMOylation mediated by UBC9 | actives 0.36% (n = 290,000) | P63279 | inhibition, % at 35 µM | HTRF SUMOylation assay, SAE1/SAE2 + UBC9, in vitro; in the data active = inhibition above about 50%, passing the limit was not always enough; inconclusive = no clear call, values can overlap the other calls
Target sequence (P63279 whole entry, looked up): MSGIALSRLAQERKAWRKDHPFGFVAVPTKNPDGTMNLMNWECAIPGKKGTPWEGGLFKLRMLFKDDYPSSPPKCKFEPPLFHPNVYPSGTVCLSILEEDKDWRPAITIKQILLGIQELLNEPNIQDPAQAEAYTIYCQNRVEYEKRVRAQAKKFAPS
Active calls of the source: *; ? = inconclusive; · = no result shown. Most compounds without a hit are left out; they make up all but 2.5% or so of the library.

SMILES | HDAC3 inhib | PHOSPHO1 block | p97 inhibitor | G6PDH counter | PfM18AAP inh | UBC9 SUMO inh
CC1(C)Cc2c(cnn2-c2ccc(F)cc2)C(NC(=O)c2ccc(=O)oc2)C1 (configuration not stated) | -9 | 61* | · | · | 0 | 1
COC(=O)c1ccc(CSc2nnc3n(Cc4ccccc4OC)c(=O)c4ccccc4n23)o1 | 3 | 73* | · | 0 | · | 16
CC(=O)c1c(N2CCN(c3cccc(Cl)c3)CC2)nc(=S)n(-c2ccccc2)c1C | 0 | -21 | 7 | -4 | 0 | 12
Cc1nc(N)sc1-c1csc(Nc2cccc(C(=O)O)c2)n1 | 4 | 34 | · | · | 29* | 26
COc1ccc(C2CC(=O)N3CN(Cc4ccco4)CSC3=C2C#N)cc1 (configuration not stated) | 37* | 58 | -5 | 30 | 30* | 20
Cc1sc(NC(=O)CN2C(=O)NC3(CCCC3)C2=O)nc1-c1ccc(F)cc1 | 2 | · | · | · | · | ·
CC1(C)CC(=O)C(Sc2nnc(-c3ccc(NS(C)(=O)=O)cc3)n2Cc2ccco2)C(=O)C1 | -1 | 96* | -4 | 3 | -1 | -3
COc1ccc(OCC(=O)Nc2ccccc2C(=O)Nc2ccc(C(=O)O)cc2)cc1 | -3 | 20 | · | · | -7 | 2
CC1=[N+](C)c2c(ccc3cccnc23)C1(C)C | · | -79 | 4 | 19 | 8 | 90*
Cc1ccc(NC(=O)NNC(=O)c2ccccc2)cc1 | -8 | 15 | 1 | 18 | 16 | -12
O=C1OC(Nc2cc(Br)cc3cccnc23)c2ccccc21 (configuration not stated) | 1 | 2 | 13 | 25 | 7 | 88*
Cc1ccc(CNC(=O)CN2C(=O)CSc3ccc(S(=O)(=O)N4CCC(C)CC4)cc32)cc1 | 2 | 24 | · | · | 0 | ·
O=C(O)c1cccc(N/N=C/c2cn(-c3ccccc3)nc2-c2cccs2)c1 | -5 | -6 | 1 | -2 | 31* | 12
CC12CC3(C)CC(C)(C1)CC(C(=O)NC(=S)N1CCCC1)(C2)C3 | -3 | -10 | 1 | 2 | -15 | 5
Cc1ccc(-n2c(O)c(C=Nc3ccccc3-c3n[nH]c(=S)[nH]c3=O)c3ccccc3c2=O)c(C)c1 | 1 | 20 | 4 | -1 | 10 | 53*
Cc1ccc(N(CC(=O)NCc2ccc(F)cc2)S(=O)(=O)c2c(C)nn(C)c2C)cc1 | 1 | 62* | · | · | -1 | 8
C#CCn1c(O)c(N=NC(=O)CNC(=O)c2cccnc2)c2ccccc21 | 9 | 2 | · | · | -2 | 3
COc1ccccc1NS(=O)(=O)c1ccc(C)c(C(=O)N2CCN(c3ccc(O)cc3)CC2)c1 | 2 | · | · | · | · | ·
O=C(NNS(=O)(=O)c1ccccc1)c1ccc([N+](=O)[O-])cc1 | 5 | -11 | · | · | 29* | 5
Cc1cccc(N2CN(S(=O)(=O)c3cccc([N+](=O)[O-])c3)c3nc4ccccc4nc32)c1 | 0 | · | · | · | · | ·
CC(C)Sc1nc2c(c(=O)[nH]c(=O)n2C)n1Cc1ccc(Cl)cc1 | 10 | 84* | 1 | 1 | 4 | -30
COc1cc(/C=C2/C(=N)N3C(=NC2=O)SN=C3S(C)(=O)=O)ccc1OS(=O)(=O)c1ccccc1 | -1 | 17 | · | · | 10 | 22
COC(CNC(=O)c1ccc2c(c1)ncn2C1CCCCCC1)OC | 6 | 7 | · | · | -5 | 8
CC(C)Sc1nnc(NC(=O)c2ccc3c(c2)OCO3)s1 | -8 | 27 | · | · | -6 | -3
S=c1[nH]nc(-c2cnccn2)n1-c1ccccc1 | 18 | -27 | -2 | 0 | 11 | 8
SMILES | HDAC3 inhib | PHOSPHO1 block | p97 inhibitor | G6PDH counter | PfM18AAP inh | UBC9 SUMO inh
N#CCCN1CCN(C(=S)c2ccc(-c3ccc(Cl)c(Cl)c3)o2)CC1 | -3 | 67* | 1 | 1 | -20 | 10
CCN(CC)CCOC(=O)c1ccc(N/C=C(/C#N)c2nc(-c3cc4ccccc4oc3=O)cs2)cc1 | 22 | 28 | · | · | 5 | 55*
O=C(c1ccc(OC2CCN(C/C=C/c3ccc(F)cc3)CC2)cc1)N1CCCC1 | -1 | 45 | · | · | -11 | 8
O=C(c1cccc(S(=O)(=O)N2CCc3ccccc32)c1)N1CCCC(C(F)(F)F)C1 (configuration not stated) | 0 | · | · | · | · | ·
COc1ccc(-n2c(C)cc(C(=O)CSc3nn4c(=O)c(C(C)(C)C)nnc4s3)c2C)cc1 | -7 | 94* | 2 | 2 | -4 | 23
O=C(NCCNC(=O)c1cc(OCC(F)(F)F)ccc1OCC(F)(F)F)Nc1cccc(C(F)(F)F)c1 | 36* | 2 | 4 | 3 | 0 | -9
CCc1nnc(N/N=C/c2ccccc2F)n1N | 3 | -1 | 6 | 4 | 62* | -5
Cc1ccc(-n2c(C)cc(/C=C3\SC(=O)NC3=O)c2C)cc1 | · | 26 | · | · | 9 | 15
Oc1ccc(/C=N/Nc2cccc3cccnc23)c(O)c1 | 5 | -17 | 8 | -33 | 24 | 16
Cc1cccc(C(=O)NC(=S)NNC(=O)COc2c(C)cccc2C)c1 | 4 | 9 | 5 | -9 | 30* | -7
Cc1ccc(S(=O)(=O)C(C#N)c2nc3ccccc3nc2N2CCCCC2)cc1 (configuration not stated) | · | 93* | · | 7 | · | 83*
CCn1c(SCC(=O)c2cc(C)n(CC3CCCO3)c2C)nc2ccccc21 (configuration not stated) | 8 | 73* | -2 | 1 | 3 | 12
S=C(Cc1cccnc1)N1CCOCC1 | -2 | 60* | 3 | 2 | 28 | -1
CN(CC(=O)Nc1ccccc1Br)C(=O)Cn1[nH]c(=O)c2ccccc2c1=O | 4 | · | · | · | · | ·
CCn1c(SCC(=O)c2ccc3ccccc3c2)nnc1-c1ccco1 | -4 | 73* | 3 | 9 | -10 | 24
CC(=O)Nc1ccc(NC(=O)Cc2sc(-c3cccnc3)nc2-c2ccc(C)cc2)cc1 | 6 | -32 | 15* | 9 | -1 | -14
COc1ccc(C(C#N)=C2C=CC(=NO)C=C2)cc1 | 8 | -142 | 5 | · | 29* | 26
N#Cc1ccsc1NC(=O)CN1CCN(c2ccc(O)cc2)CC1 | -1 | 4 | 7 | -12 | 30* | 70
NC(=S)N/N=C/c1ccc(-c2ccc([N+](=O)[O-])cc2)o1 | 4 | -18 | 9 | 16 | 42* | 19
CC1=NNC(=O)/C1=C\c1cn(-c2ccccc2)nc1-c1ccccc1 | 4 | 44 | 2 | 27 | 66* | -16
CCOc1ccc(Nc2nc(N(C)c3ccccc3)nc(N)c2[N+](=O)[O-])cc1 | -4 | 15 | · | · | -11 | 13
O=C(O)C(Cc1ccccc1)N1C(=O)/C(=C/C=C/c2ccco2)SC1=S (configuration not stated) | · | 17 | 27* | · | 13 | 73*
O=C(CSc1nc2ccccc2nc1SCC(=O)N1CCOCC1)N1CCOCC1 | 4 | -14 | 6 | -29 | 3 | -7
Cc1cc(C)n(CC(=O)N/N=C/c2ccc(C)o2)n1 | 10 | 62* | 0 | 7 | 3 | 9
